# PubChem BioAssay (EPA / NIEHS)
# Activity calls are given as the source filed them. How the source made its calls: active means hit-call score of the fitted dose curve at least 0.9, where 1 is the maximum; inactive means score below 0.9.
# Assay: ATG_FoxO_CIS: Attagene CIS-FACTORIAL HepG2 Assay for human Forkhead box O (FoxO) (AID 2282943)
# Conditions: HepG2 Attagene cis-reporter, FoxO element, mRNA; actives raise or lower the signal
# Protocol: ATG_CIS is a cell-based, multiplexed-readout assay that uses HepG2, a human liver cell line, with measurements taken at 24 hours after chemical dosing in a 24-well plate.ATG_FoxO_CIS is one of 52 assay component(s) measured or calculated from the ATG_CIS assay. It is designed to make measurements of mRNA induction, a form of inducible reporter, as detected with fluorescence intensity signals by Reverse transcription polymerase chain reaction (RT-PCR) and Capillary electrophoresis technology.Data from the assay component ATG_FoxO_CIS was analyzed into 1 assay endpoint. This assay endpoint, ATG_FoxO_CIS, was analyzed with bidirectional fitting relative to DMSO as the negative control and baseline of activity. Using a type of inducible reporter, measures of mRNA for gain or loss-of-signal activity can be used to understand the reporter gene at the transcription factor-level as they relate to the gene FOXO1 and FOXO3. Furthermore, this assay endpoint can be referred to as a primary readout, because this assay has produced multiple assay endpoints where this one serves a reporter gene function. To generalize the intended target to other relatable targets, this assay endpoint is annotated to the dna binding intended target family, where the subfamily is forkhead box protein.
# Human liver HepG2 cells are transiently transfected with multiple reporter transcription units (MRTUs) in 6-well plates using FuGene 6 reagent (Roche; 3 ml FuGene/1 mg DNA). The MRTU constructs are regulated by a cis-regulating element (promoter). […] A major difference between the CIS and TRANS system is that in CIS activities of endogenous TFs are measured, whereas the TRANS assay evaluates changes in activities of exogenous, chimeric NR-Gal4 proteins. […] At the end of 24 hour incubation, total RNA was isolated using TriZol reagent (Invitrogen). The isolated RNA is then reverse-transcribed using oligo(dT) primer and Mo-MLV reverse transcriptase (Invitrogen) with DNAse I (Ambion) treatment for 30 min. The one-tenth of the produced cDNA was amplified by PCR using Taq DNA polymerase (Invitrogen) and two reporter sequence-specific primers. The PCR products were fluorescently labeled by primer extension with 6-arboxyfluorescein (6-FAM) 5'-labeled reporter sequence-specific primer (2 min at 95 C, 20 s at 68 C and 10 min at 72 C) and these products were digested with 5U of HpaI (New England Biolabs) for 2h at 37 C. The fragments were purified using Qiaquick PCR columns (Qiagen), analyzed on an ABI 3130xL genetic analyzer (Applied Biosystems) with peak positions identified by using a set of X-rhodamine (ROX)-labeled MapMarker1000 molecular weight standards (BioVentures). The raw capillary electrophoresis data was processed using Attagraph software (Attagene).
row,Structure (SMILES),outcome
1,COc1cc(OC)nc(NC(=O)NS(=O)(=O)c2ncccc2C(=O)N(C)C)n1,inactive
2,Nc1ccc(N=Nc2ccc(-c3ccc(N=Nc4c(S(=O)(=O)O)cc5cc(S(=O)(=O)O)c(N=Nc6ccccc6)c(O)c5c4N)cc3)cc2)c(N)c1,inactive
3,C=CC#N,inactive
4,CC1(C)Cc2cccc(O)c2O1,inactive
5,Nc1ncc([N+](=O)[O-])s1,inactive
6,C[C@]12CC[C@H](O)CC1=CC[C@@H]1[C@@H]2CC[C@]2(C)C(=O)CC[C@@H]12,inactive
7,ClCCBr,inactive
8,CC(=O)C=C(C)C,inactive
9,Clc1ccc(COC(Cn2ccnc2)c2ccc(Cl)cc2Cl)cc1 (stereo not given),inactive
10,Cc1ccc(N)cc1Cl,inactive
11,COc1ccc(OC)c(C=O)c1,inactive
12,C=CCc1ccc(OC)cc1,inactive
13,O=C(Nc1ccc2[nH]ccc2c1)c1cc2cc(F)ccc2n1Cc1cccc(F)c1,inactive
14,CC1CN1P(=O)(N1CC1C)N1CC1C (stereo not given),inactive
15,CCC[CH2][Sn]([CH2]CCC)([CH2]CCC)[O]C(=O)c1ccccc1,inactive
16,CC1(C)CCC(Cc2ccc(Cl)cc2)C1(O)Cn1cncn1 (stereo not given),inactive
17,Nc1ccc(-c2ccc(N)c(Cl)c2)cc1Cl,inactive
18,COS(=O)(=O)c1ccc(C)cc1,inactive
19,Cn1sc(Cl)cc1=O,inactive
20,COC(=O)c1sccc1S(=O)(=O)NC(=O)Nc1nc(C)nc(OC)n1,inactive

row,Structure (SMILES),outcome
1,C(=NC1CCCCC1)=NC1CCCCC1,inactive
2,NC(=O)O,inactive
3,CC(=[OH+])/C=C(/C)[O-].CC(=[OH+])/C=C(/C)[O-].CC(=[OH+])/C=C(/C)[O-].[Fe],inactive
4,CCC(=O)c1ccccc1,inactive
5,O=C(Cc1ccccc1)c1ccccc1,inactive
6,COc1ccc(C=O)cc1OC,inactive
7,CC(C)C1CCC(Cc2ccc(Cl)cc2)C1(O)Cn1cncn1 (stereo not given),inactive
8,CCc1ccccc1N,inactive
9,O=C(NCO)NCO,inactive
10,ClC1(Cl)C2(Cl)C3(Cl)C4(Cl)C(Cl)(Cl)C5(Cl)C3(Cl)C1(Cl)C5(Cl)C24Cl (stereo not given),inactive
11,COC[C@H](C)N(C(=O)CCl)c1c(C)csc1C,inactive
12,COC(=O)Cc1ccccc1,inactive
13,c1cc[c]([Hg][c]2ccccc2)cc1,inactive
14,CCOP(=S)(OCC)Oc1nc(Cl)c(Cl)cc1Cl,inactive
15,CC(C)c1ccc(CO)cc1,inactive
16,COP(=S)(OC)Oc1ccc(Sc2ccc(OP(=S)(OC)OC)cc2)cc1,inactive
17,CC(C)(C)c1cc(O)ccc1O,inactive
18,CCOC(=O)/C=C(C)/C=C/C[C@@H](C)CCCC(C)C,inactive
19,O=C(O)C(F)(F)C(F)(F)C(F)(F)C(F)(F)C(F)(F)C(F)(F)C(F)(F)C(F)(F)C(F)(F)C(F)(F)F,inactive
20,CC(C)OC(=O)Nc1ccccc1,inactive
